Screening data from PubChem.
p53ts 39C tox: p53ts cell cytotoxicity, nonpermissive temperature; H1299-p53A138V viability at 39C, ATP luminescence, 24 h; Potency, µM (series often up to 46.1 µM), without a hit: at the highest dose activity change, negative = cell killing, usual class: cytotoxic; 130,000 tested, 1.5% active; AID 902; also: potency is read from the fitted curve at half-maximal effect; % is scaled to controls: 0 for no effect and ±100 for the full control effect; nearly all actives have a fitted effect of over 55% in size
ERK AVP block: inhibitors of vasopressin-stimulated ERK signaling pathway; HEK293-V1b, vasopressin-stimulated pERK AlphaScreen; Potency, µM (highest dose often 57.5 µM), for inactives: top-dose activity, negative = inhibition, actives largely listed as inhibitors; 72,000 tested, 0.99% active; AID 995; also: potency is read from the fitted curve at half-maximal effect; % is scaled to controls: 0 for no effect and ±100 for the full control effect; nearly all actives have a fitted effect of over 55% in size
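HEK293 cells stably expressing V1b receptor, preincubated 30 min at 37 °C with compound, then stimulated 5 min with 25 nM vasopressin. Phospho-ERK by AlphaScreen SureFire after 5 h RT; normalized to DMSO and vasopressin; AC50 by Hill fit.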
Tau fil binding: binds recombinant human tau filaments. Potency, µM (highest dose often 57.1 µM), for inactives: at the top dose activity change, negative = inhibition. recombinant tau filaments, thioflavin S fluorescence, 15 h; filaments grown with octadecylsulfate alongside compound. AID 596. 71,000 tested, 2% active. P10636;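 also: potency is read from the fitted curve at half-maximal effect; % is scaled to controls: 0 for no effect and ±100 for the full control effect; actives lower thioflavin S fluorescence by blocking filaments or displacing dye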
Target sequence (P10636 whole entry, looked up): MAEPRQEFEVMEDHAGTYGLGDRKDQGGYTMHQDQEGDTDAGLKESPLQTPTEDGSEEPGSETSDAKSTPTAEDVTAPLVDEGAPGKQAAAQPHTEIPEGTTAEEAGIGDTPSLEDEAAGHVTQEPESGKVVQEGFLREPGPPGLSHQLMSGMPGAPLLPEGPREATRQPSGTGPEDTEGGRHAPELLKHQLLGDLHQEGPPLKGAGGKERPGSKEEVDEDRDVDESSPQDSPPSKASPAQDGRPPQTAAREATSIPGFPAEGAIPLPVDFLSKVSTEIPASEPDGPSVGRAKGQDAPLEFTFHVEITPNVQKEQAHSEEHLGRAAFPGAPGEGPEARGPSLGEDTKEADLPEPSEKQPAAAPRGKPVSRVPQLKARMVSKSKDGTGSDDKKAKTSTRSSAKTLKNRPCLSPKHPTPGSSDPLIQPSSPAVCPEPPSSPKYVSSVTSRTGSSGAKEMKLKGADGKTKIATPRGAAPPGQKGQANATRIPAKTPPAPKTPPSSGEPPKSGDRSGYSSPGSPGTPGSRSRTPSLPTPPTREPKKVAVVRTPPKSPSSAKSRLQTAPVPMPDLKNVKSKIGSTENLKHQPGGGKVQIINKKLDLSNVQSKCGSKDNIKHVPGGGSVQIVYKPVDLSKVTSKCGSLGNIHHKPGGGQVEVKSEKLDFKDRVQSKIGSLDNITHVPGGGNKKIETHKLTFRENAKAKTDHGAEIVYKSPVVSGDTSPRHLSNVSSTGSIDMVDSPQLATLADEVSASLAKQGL
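His-tagged recombinant human tau (exons 2, 3 and 10 included), 1 uM, was induced to fibrillize by 30 uM sodium octadecylsulfate with compound present. After 15 h at 37 C, thioflavine S fluorescence (ex 450, em 510 nm) was read.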
Pol III holo inh: inhibitors of bacterial DNA polymerase III holoenzyme. reconstituted DNA polymerase III holoenzyme replication, biochemical. Potency, µM (doses to about 57.1 µM), for inactives: at the top dose activity change, negative = inhibition. 71,000 tested, 0.25% active; also: potency is read from the fitted curve at half-maximal effect; % is scaled to controls: 0 for no effect and ±100 for the full control effect
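Reconstituted *E. coli* holoenzyme (0.35 nM Pol III, 1 nM beta, 154 nM SSB, 2 nM primase) was preincubated with compound for 15 min at RT. Synthesis on 1.4 nM ssM13Gori ran 35 min, then was stopped with PicoGreen/EDTA and read as dsDNA fluorescence.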
p53ts 32C tox: kills p53ts cells at the permissive temperature. H1299-p53A138V at 32C, ATP luminescence viability, 24 h. Potency, µM (doses to about 46.1 µM), inactives show at the highest dose activity change, negative = cytotoxicity, actives largely listed as cytotoxic. 130,000 tested, 0.93% active. AID 924;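 also: potency is read from the fitted curve at half-maximal effect; 0% = DMSO and -100% = full killing by reference compound; nearly all actives have a fitted effect of over 55% in size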
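Viability by ATPlite luminescence after 24 h compound treatment (up to 46 uM) at the permissive 32C. Cells are H1299 carrying p53 A138V. Scale runs from DMSO basal to 100 uM tamoxifen as full kill; AC50 from Hill fits.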
TsaE inh: YjeE (TsaE) inhibition, E. coli; P0AF67; purified YjeE enzyme, qHTS inhibition assay; Potency, µM; 71,000 tested, 0.05% active; AID 605
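Purified YjeE (10 uM) with BODIPY Texas Red-labeled ADP probe (2 uM); compounds pin-transferred, 15 min at room temperature. Binding inhibition read as decreased fluorescence polarization; ADP titration as control.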
An asterisk follows results filed as active; ! = a repeat was not active; [ ] = dose if it differs, or a comment. In the library only some 3.2% were active in any assay of this set; here they are far more common. Calls follow the shape of the dose curve; as a rule, active = well fitted curve in the direction sought with a large enough effect; inconclusive = small, poorly fitted or top-dose-only effect, or another doubt; inactive = no such curve, though single readings can be large; an effect the other way counts as inactive or inconclusive.

How did c1ccc(CCN2CCN(c3ncnc4c3cnn4-c3ccccc3)CC2)cc1 do in these assays?
p53ts 39C tox: -3%; ERK AVP block: 16µM*; Tau fil binding: 62%; Pol III holo inh: 4%; p53ts 32C tox: -11%; TsaE inh: inactive

What do the screens show for `O=C1C(=O)N(Cc2ccc(Cl)c(Cl)c2)c2ccccc21`?
p53ts 39C tox: 6.3µM*; ERK AVP block: -27%; Tau fil binding: 32µM*; Pol III holo inh: 2%; p53ts 32C tox: inconclusive; TsaE inh: inactive

Results for O=C1CSC(=Nc2ccccc2Cl)N1 ?
p53ts 39C tox: 4%; ERK AVP block: 9%; Tau fil binding: -6%; Pol III holo inh: -7%; p53ts 32C tox: -10%; TsaE inh: inactive

What do the screens show for `COc1ccc(-c2c3c(nc4sc(C(=O)Nc5cc(C)on5)c(N)c24)CCC3)cc1`?
p53ts 39C tox: -4%; ERK AVP block: 7.9µM*; Tau fil binding: 9%; Pol III holo inh: 5%; p53ts 32C tox: 4%; TsaE inh: inactive

How did Cc1ccc(-n2nc(-c3ccc(N)cc3)cc2N)cc1 do in these assays?
p53ts 39C tox: -14%; ERK AVP block: -25%; Tau fil binding: 7.9µM*; Pol III holo inh: 6%; p53ts 32C tox: -6%; TsaE inh: inactive

How did COCCNC(=O)c1ccc(Cc2nc3ccccc3[nH]2)cc1 do in these assays?
p53ts 39C tox: -3%; p53ts 32C tox: -2%

How did COc1ccc(C(c2nnnn2Cc2ccc(F)cc2)N2CCN(c3ccccc3)CC2)cc1 (stereo not given) do in these assays?
p53ts 39C tox: -6%; ERK AVP block: -12%; Tau fil binding: -2%; Pol III holo inh: -5%; p53ts 32C tox: 6%; TsaE inh: inactive

Results for O=C(Nc1cc(Cl)cc(Cl)c1)c1ccc(F)c(S(=O)(=O)NC2CCCCC2)c1 ?
p53ts 39C tox: 25µM*; p53ts 32C tox: inconclusive

How did CCOC(=O)N1CCN(c2nc(-c3ccc(Cl)cc3)cs2)CC1 do in these assays?
p53ts 39C tox: -17%; p53ts 32C tox: -19%

How did CN1CCN(C2=C(Cl)C(=O)N(C3CCCCC3)C2=O)CC1 do in these assays?
p53ts 39C tox: inconclusive; ERK AVP block: -24%; Tau fil binding: 16µM*; Pol III holo inh: -2%; p53ts 32C tox: inconclusive; TsaE inh: inactive

Results for CC1CCCCN1c1nc(-c2ccc(C(C)(C)C)cc2)nc2ccccc12 (stereo not given) ?
p53ts 39C tox: 10µM*; p53ts 32C tox: 10µM*

How did CCC(CC)C(=O)N1CCc2cc(OC)c(OC)cc2C1COc1ccc(C(=O)OC)cc1 (stereo not given) do in these assays?
p53ts 39C tox: -6%; p53ts 32C tox: 17%

How did CN1/C(=N\O)c2cccc3cccc1c23 do in these assays?
p53ts 39C tox: 0%; ERK AVP block: 5%; Tau fil binding: 333%; Pol III holo inh: -5%; p53ts 32C tox: -8%; TsaE inh: inactive

What do the screens show for `COc1ccc(OC)c(NC(=O)c2c(C)oc3ncnc(N4CCOCC4)c23)c1`?
p53ts 39C tox: -23%; p53ts 32C tox: 3%

What do the screens show for `Cc1c(/C=C/C(=O)c2cccs2)cnn1C`?
p53ts 39C tox: -10%; p53ts 32C tox: -9%

How did CC(C)(c1cc(Br)c(OCC(Br)CBr)c(Br)c1)c1cc(Br)c(OCC(Br)CBr)c(Br)c1 (stereo not given) do in these assays?
p53ts 39C tox: -13%; ERK AVP block: 16%; Tau fil binding: 27%; Pol III holo inh: -5%; p53ts 32C tox: 11%[1.84 µM]; TsaE inh: inactive

What do the screens show for `CCN(CC)c1ccc2c(C)cc(=O)oc2c1`?
p53ts 39C tox: -6%; ERK AVP block: 38%; Tau fil binding: 56%; Pol III holo inh: 2%; p53ts 32C tox: -2%[1.84 µM]; TsaE inh: inactive

What do the screens show for `CCc1ccccc1NC(=O)Cn1nnc(C(=O)NCc2ccco2)c1N`?
p53ts 39C tox: 9%; p53ts 32C tox: 5%

How did CCCCCOc1ccccc1Cn1c(=O)oc2ccc(C)cc21 do in these assays?
p53ts 39C tox: -6%; p53ts 32C tox: -6%

Results for Cc1ccc(NC(=O)Nc2ccc3nc(N4CCN(C)CC4)cc(C)c3c2)cc1C ?
p53ts 39C tox: 13µM*; p53ts 32C tox: inconclusive

What do the screens show for `COc1ccc2c(c1OC)C(Cc1ccccc1)N1CCc3cc4c(cc3C1=C2)OCO4` (stereo not given)?
p53ts 39C tox: -12%; ERK AVP block: 6.3µM*; p53ts 32C tox: -3%

What do the screens show for `Cc1ccc(-c2nc3ccccc3[nH]2)cc1NC(=O)COc1ccccc1[N+](=O)[O-]`?
p53ts 39C tox: 7.9µM*; p53ts 32C tox: 16µM*

How did Cc1[nH]nc2c1-c1nc3ccccc3nc1C(C)(C)C2 do in these assays?
p53ts 39C tox: 2%; ERK AVP block: 13µM*; Tau fil binding: -23%; Pol III holo inh: 0%; p53ts 32C tox: 12%; TsaE inh: inactive

What do the screens show for `CC(C)(C)c1ccc(Cn2nnc3c(=O)[nH]c(C4CCN(C(=O)Cc5cccs5)CC4)nc32)cc1`?
p53ts 39C tox: 16µM*; ERK AVP block: 20%; Tau fil binding: 54%; Pol III holo inh: 1%; p53ts 32C tox: inconclusive; TsaE inh: inactive

How did COc1cc(OC)cc(C(=O)Nc2cccc(N3CCCC3)c2)c1 do in these assays?
p53ts 39C tox: 4%; ERK AVP block: -9%; Tau fil binding: 10µM*; Pol III holo inh: -2%; p53ts 32C tox: 3%; TsaE inh: inactive

Results for Cc1ccc(/C=C/c2onc(C)c2S(=O)(=O)N2CCC(C(=O)N3CCC(N(C)C(C)C)CC3)CC2)cc1 ?
p53ts 39C tox: 20µM*; p53ts 32C tox: inconclusive

How did N#Cc1cccc(NC(=O)N2CCCC3(CCN(C(=O)c4cnccn4)CC3)C2)c1 do in these assays?
p53ts 39C tox: 14%; ERK AVP block: -5%; Tau fil binding: -6%; Pol III holo inh: 2%; p53ts 32C tox: -8%; TsaE inh: inactive

How did CC(=O)c1c(C)[nH]c(C(=O)OCc2nnc(-c3ccccc3)o2)c1C do in these assays?
p53ts 39C tox: -15%; ERK AVP block: 25µM*; Tau fil binding: 353%; Pol III holo inh: 8%; p53ts 32C tox: -18%; TsaE inh: inactive

Results for CC(=O)N1CCC2(CC1)CCN(c1ccc(-c3ccccc3)cc1)CC2 ?
p53ts 39C tox: -18%; ERK AVP block: inconclusive; Tau fil binding: 13µM*; Pol III holo inh: 14%; p53ts 32C tox: -15%; TsaE inh: inactive

Results for CN1CCN(CCCN2c3ccccc3Sc3ccc(Cl)cc32)CC1 ?
p53ts 39C tox: 20µM*; ERK AVP block: inconclusive; Tau fil binding: inconclusive; Pol III holo inh: 0%[25.6 µM]; p53ts 32C tox: 16µM*!; TsaE inh: inactive
